Assay outcomes (PubChem BioAssay)
This is a sample that favours compounds with a hit; in the whole collection about 18% have one here.
TDP1 cell CPT: DT40-hTDP1 cell growth loss with CPT; chicken DT40 Tdp1-/-;hTDP1 cells + 20 nM CPT, ATP luminescence, 48 h; hit rate 12% among 420,000; AID 686979; Potency, µM (series often up to 46.2 µM), for inactives: at the highest dose activity change, negative = growth inhibition, most hits filed as inhibitors; also: potency is read from the fitted curve at half-maximal effect; nearly all actives have a fitted effect of over 55% in size
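Cell growth measured by CellTiter-Glo luminescence after a minimum 48 h, 37 C compound exposure with 20 nM CPT in Tdp1-knockout DT40 cells stably expressing hTDP1, seeded 400/well; qHTS titration format.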
IL-1B inflam inh: inhibitors of inflammasome signaling (IL-1 beta secretion); AID 743279; activity change, % at 57.5 µM; hit rate 4.7% among 360,000; THP-1 LPS/ATP IL-1B secretion, AlphaLISA, 16 h; stronger effect = lower value; in the data active = activity change below about -50%; inconclusive = mostly about -30% to -49%
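Secreted IL-1B measured by AlphaLISA bead assay after 16 h compound exposure of THP-1 cells; compounds (final up to 57.5 uM) added 1 h before LPS (250 ng/mL) and ATP (1.25 mM) stimulation; lower signal means less secretion.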
Six1-Eya2 blk: Six1/Eya2 interaction inhibition. Q15475+O00167. AlphaScreen GST-Six1/His-Eya2 binding, biochemical; stronger effect = lower value. activity change, % (no concentration beside the values). hit rate 0.56% among 360,000; in the data active = activity change below about -65%; inconclusive = mostly about -30% to -63%
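AlphaScreen luminescence read after one hour at 37 °C in darkness. Pin-transferred compounds met GST-Six1 and His-Eya2 protein (5X stock 250 nM/500 nM) plus glutathione donor and Ni-chelate acceptor beads (5X, 50 ug/mL).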
DT40 TDP1 no CPT: qHTS for Inhibitors of human tyrosyl-DNA phosphodiesterase 1 (TDP1): qHTS in cells in absence of CPT; Potency, µM (doses to about 46.2 µM), without a hit: top-dose activity change, negative = growth inhibition, usual class: inhibitors; hit rate 15% among 420,000; DT40 Tdp1-/- hTDP1 cells, no CPT, ATP luminescence, 48 h; also: potency is read from the fitted curve at half-maximal effect; nearly all actives have a fitted effect of over 55% in size
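Cells were dispensed at 400 per well, compounds added by pin tool, plates incubated ≥48 hr at 37 °C, then CellTiter-Glo added for 30 min at room temperature before luminescence reading. Line: DT40 Tdp1-/- complemented with hTDP1; camptothecin omitted.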
CtBP-E1A inh: blocks the CtBP interaction with E1A; AlphaScreen GST-E1A/His-CtBP binding, 1536-well; stronger effect = lower value; activity change, % (test concentration not listed); hit rate 0.49% among 340,000; in the data active = activity change below about -65%; inconclusive = mostly about -30% to -63%
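Protein mix (5X: 125 nM each GST-E1A, His-CtBP) was incubated with pinned compound 2 h at 37 deg C in dark, in 50 mM Tris pH 8.0 buffer with 300 mM NaCl. Glutathione donor and nickel acceptor beads followed; AlphaScreen signal read after 1 h.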
TDP1 block: TDP1 (human) enzyme inhibition; Q9NUW8; hit rate 0.28% among 350,000; Potency, µM (doses to about 130 µM), for inactives: at the highest dose activity change, negative = inhibition, usual class: inhibitors; recombinant TDP1, AlphaScreen DNA substrate cleavage; also: potency is read from the fitted curve at half-maximal effect; nearly all actives have a fitted effect of over 40% in size
Target sequence (Q9NUW8 whole entry, looked up): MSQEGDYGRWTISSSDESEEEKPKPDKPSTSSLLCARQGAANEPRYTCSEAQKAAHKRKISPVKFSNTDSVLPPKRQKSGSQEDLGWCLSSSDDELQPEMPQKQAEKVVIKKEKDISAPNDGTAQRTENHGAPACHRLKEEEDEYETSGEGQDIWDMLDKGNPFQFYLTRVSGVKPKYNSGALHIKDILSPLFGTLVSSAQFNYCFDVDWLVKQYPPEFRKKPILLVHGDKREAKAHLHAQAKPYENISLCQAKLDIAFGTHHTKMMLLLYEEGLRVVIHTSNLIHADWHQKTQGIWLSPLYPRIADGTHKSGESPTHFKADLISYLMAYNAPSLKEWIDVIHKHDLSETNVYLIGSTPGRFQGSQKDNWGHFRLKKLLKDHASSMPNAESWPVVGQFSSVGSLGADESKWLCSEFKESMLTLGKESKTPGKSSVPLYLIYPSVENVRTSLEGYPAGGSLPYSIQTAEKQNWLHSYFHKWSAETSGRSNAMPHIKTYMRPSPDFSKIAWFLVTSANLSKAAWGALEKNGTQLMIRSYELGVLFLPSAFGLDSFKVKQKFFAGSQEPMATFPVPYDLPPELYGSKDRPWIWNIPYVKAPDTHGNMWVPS
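Recombinant human Tdp1 (E. coli-expressed, 1 nM final) preincubated with compounds 15 min at room temperature, then 5'-biotin/3'-phosphotyrosine-FITC DNA substrate (15 nM final) added for 5 min. AlphaScreen beads (10 ug/ml final) added 10 min; cleavage lowers signal.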
Starred values were filed as active, the others as inactive; u = inconclusive; x = not tested or not shown; [ ] = another dose, or the depositor's remark. Unless noted, calls follow the shape of the dose curve; as a rule, active = well fitted curve in the direction sought with a large enough effect; inconclusive = small, poorly fitted or top-dose-only effect, or another doubt; inactive = no such curve, though single readings can be large; an effect the other way counts as inactive or inconclusive. % is scaled to controls: 0 for no effect and ±100 for the full control effect.

SMILES	TDP1 cell CPT	IL-1B inflam inh	Six1-Eya2 blk	DT40 TDP1 no CPT	CtBP-E1A inh	TDP1 block
O=C1[C@H]2[C@@H](c3ccccc3)N[C@]3(CCCN(Cc4ccccc4)C3=O)[C@H]2C(=O)N1Cc1ccccc1	-17%	-14	-8	u	0	x
Cc1ccc(-c2cc(C(=O)N3CCN(C(=O)c4ccco4)CC3)[nH]n2)cc1C	u	u	1	-26%	-4	5%
COC(=O)c1ccc(COc2ccccc2/C=C(\C#N)C(=O)Nc2ccc(C)cc2)cc1	6.5µM*	12	0	5.2µM*	0	-2%
CCN1CCN(Cc2ccc(NC(=O)c3cc(NC(=O)c4cncc(-c5ccc(C#N)cc5)c4)cc(OC)c3)cc2C(F)(F)F)CC1	2.3µM*	-59*	0	2.6µM*	-17	5%
COc1ccc(Cc2c(-c3ccc(C)cc3)nc3c(C)cc(Br)cn23)c(C)c1	u	39	1	u	-1	x
CCOc1ccccc1CNC(=O)c1cc(-c2ccc(C)c(C)c2)nc2ccccc12	21µM*	x	x	u	x	0%
C[C@@H]1COC(=O)[C@H](NC(=O)OCC2c3ccccc3-c3ccccc32)C/C=C\C[C@@H](CC(=O)N[C@H](CO)Cc2ccccc2)C(=O)N1	18µM*	-1	11	21µM*	18	-5%
COc1ccccc1-c1cc(NC(C)=O)c2ncc(-c3cccc(C(F)(F)F)c3)n2c1	23µM*	-4	-11	21µM*	-16	x
CCOc1ccccc1-c1noc(CSc2nnc(-c3ccccc3)n2-c2cccc(C)c2)n1	u	x	x	21µM*	x	9%
CC(c1ncncc1F)[C@](O)(Cn1cncn1)c1ccc(F)cc1F (some centres undefined)	x	x	x	x	x	2%
O=C(Nc1ccc2oc(-c3ccc(Cl)cc3)nc2c1)c1ccc2ccccc2c1	2%	x	x	-16%	x	4%[2.28 µM]
COc1cc(C2(c3ccc(O)c(OC)c3)C(=O)Nc3c(C)cc(Br)cc32)ccc1O	2%	-102*	-3	0%	-3	x
CC1CN(CC(=O)NCCc2ccncc2)Cc2ccccc2O1 (centres undefined)	6%[9.04 µM]	x	x	-11%	x	x
CCc1cc(C(=O)N2CCCC(C(=O)c3ccc(OC)c(F)c3)C2)n(C)n1 (centres undefined)	u	35	5	u	0	1%
Cc1ccc(CNC(=O)c2ccccc2SCC(=O)NCC2CCCCC2)cc1	u	0	-7	u	-3	-3%
Cc1ccc(S(=O)(=O)CC(CN2CCCCC2)N2CCCCC2)cc1 (centres undefined)	u	-98*	1	13µM*	0	-3%
CCn1c(CNC(=O)c2ccco2)nnc1SCC(=O)Nc1ccccc1Cl	-16%	29	1	-4%	7	2%[0.0935 µM]
CCn1c(C)cc(/C=C2\NC(=O)N(Cc3ccccc3)C2=O)c1C	u	-7	-9	u	-14	9%
CCCOc1ccc(CCc2n[nH]c(=S)n2-c2ccccc2)cc1	u	1	-23	16µM*	-1	3%
CCCCCCCCNC(=O)c1cccnc1SCC(=O)Nc1ccccc1OC	u	15	-4	21µM*	21	3%
CCN1/C(=C/c2cc[n+](C)cc2)C=Cc2cc(C)ccc21	0.23µM*	-63*	-20	0.18µM*	-18	9%
CC(C)Oc1ccc(C(=O)OC(C)C(=O)NC2CCCCC2C)cc1 (centres undefined)	-25%	-8	-1	u	-23	-2%
CCOC(=O)c1c(NC(=O)/C=C/c2ccc3c(c2)OCO3)sc(C)c1C	x	x	x	x	x	-8%
O=C(NN1CCOCC1)c1cc(-c2ccncc2)nc2ccccc12	-7%	16	5	-29%	10	0%
COc1ccccc1N1CCN(CC(=O)c2ccc3ccn(C(C)=O)c3c2)CC1	2.9µM*	40	-2	u	-12	4%
SMILES	TDP1 cell CPT	IL-1B inflam inh	Six1-Eya2 blk	DT40 TDP1 no CPT	CtBP-E1A inh	TDP1 block
Cc1ccccc1N1CCN(S(=O)(=O)c2nnc(NC(=O)c3ccc(F)cc3)s2)CC1	-28%	9	0	-16%	0	5%
COc1cc(CN2CCCC(C(=O)c3ccccc3SC)C2)cc(OC)c1 (centres undefined)	15µM*	39	-24	u	-13	10%
CC(=O)N1CCOc2ccc(S(=O)(=O)Nc3ncccc3C)cc21	-7%	-7	2	1%	3	3%
CCOC(=O)c1[nH]c2ccccc2c1NC(=O)CCN1CC(C)OC(C)C1 (centres undefined)	-6%	2	7	3%	-4	4%
O=C(CSc1nnc(-c2ccccc2)c(-c2ccccc2)n1)NCc1ccco1	u	-6	-20	23µM*	-17	12%[56.1 µM]
O=C(COc1ccccc1)Nc1nc2ccccc2[nH]1	u	-5	-5	16µM*	7	3%
CC(=O)N(/N=C/c1ccc(C)cc1)c1nc(CCl)cs1	15µM*	-19	3	u	6	5%
CCOC(Cn1c(-c2ccc(OC)cc2)nc2ccccc21)OCC	23µM*	-5	1	16µM*	1	0%
NC(=O)c1nsc(C(=O)N(CC(=O)NC2CCCCC2)Cc2ccc3c(c2)OCO3)c1N	u	x	x	u	x	0%
CC(=O)c1ccc(Oc2cc(C(F)(F)F)cnc2C(N)=O)cc1	0%	-6	-3	-21%	0	2%
CC(CNC(=O)CCc1nnc(CCC2CCCCC2)o1)c1ccccc1 (centres undefined)	-4%	-16	2	u	0	0%
CN(Cc1nc2ccccc2[nH]1)Cc1nc(CC2CC2)no1	u	0	6	-12%	x	3%
CCC(=O)c1ccc2c(c1)N(CCCN(C)C)c1ccccc1S2	u	u	3	21µM*	1	-7%[56.1 µM]
COc1ccc(CCNC(=O)c2c[nH]c3ccc(F)cc3c2=O)cc1OC	u	0	-12	13µM*	-3	x
